USP1-UAF1 inh = blocks the human USP1/UAF1 deubiquitinase complex. 390,000 tested, 0.23% active. Potency, µM (top dose mostly 57.1 µM), for the others: at the top dose activity change, negative = inhibition, usual class: inhibitors. recombinant USP1/UAF1, Ub-Rhodamine cleavage fluorescence. O94782; active means well fitted inhibition curve with a large enough effect; inconclusive means small, poorly fitted or top-dose-only effect; inactive means no such curve, though single readings can be large or run the other way; further: potency means the concentration at half of the fitted maximal effect; on the % scale 0 is the no-effect control and ±100 the full control effect; nearly all actives have a fitted effect of over 60% in size
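USP1/UAF1 complex (1 nM) preincubated 15 min at room temperature with compound, then Ub-Rho substrate (150 nM final) added. Kinetic fluorescence at 480/540 nm over 6 reads at 60 s intervals; 50 mM HEPES pH 7.8, 0.5 mM EDTA, 0.1 mg/ml BSA, 1 mM TCEP, 0.01% Tween-20.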
D1 PAM = enhances dopamine response at the human D1 receptor; HEK293 TREx D1 cells, calcium flux, dopamine EC20 potentiation; potentiation, % at 10 µM; 360,000 tested, 0.036% active; AID 504651; in the data active means potentiation above about 30%; further: 0% is about no effect
D1 antagonist = blocks dopamine activation of the human D1 receptor. 360,000 tested, 3.2% active. P21728. HEK293 TREx D1 cells, calcium flux, dopamine EC80; active compounds read low. activity change, negative = inhibition, % at 10 µM; in the data active means activity change below about -30%; further: on the % scale 0 is the no-effect control and ±100 the full control effect
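Compound effects on dopamine-evoked calcium signalling were measured in tetracycline-induced HEK293 Trex D1 cells. Dopamine at EC80 followed a 180 s compound pre-read, and fluorescence was tracked kinetically for 180 s more.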
D1 ag = activates the human D1 dopamine receptor | activation, % at 2 µM | 360,000 tested, 1% active | HEK293 T-REx D1 cells, calcium flux, agonist mode; further: 0% is about no effect
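Agonism was scored from calcium flux recorded over 180 s (1 read/s) after pintool compound addition, following a 10-cycle baseline. Cells were inducible force-coupled HEK293 TREx D1, plated overnight at 30 C and loaded with no-wash calcium dye.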
TRHR ag = agonists of human TRH receptor | P34981 | TRHR cells, calcium flux fluo-8, FDSS agonist mode | activation, % at 2 µM | 360,000 tested, 0.18% active | AID 493084; further: 0% is about no effect
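TRHR-expressing cells loaded with fluo-8 calcium dye; 23 nL library compound pin-transferred, kinetic FDSS fluorescence (Ex 480/Em 530) recorded about 180 s for agonist-induced calcium release, before a 10 nM TRH EC20 addition for potentiator mode.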
TRHR PAM = allosterically enhances the human TRH receptor | P34981 | TRHR cells, fluo-8 calcium fluorescence, EC20 TRH enhancement | enhancement, % at 2 µM | 360,000 tested, 0.66% active | AID 493056; in the data active means enhancement above about 30%; further: 0% is about no effect
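TRHR-expressing cells loaded with fluo-8 calcium dye were read kinetically (ex 480/em 530) during compound addition, then stimulated with an EC20 of TRH (10 nM final). Enhancement of the Gq-mediated intracellular calcium response was scored.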
* marks the source's active call; other numbers are inactive results; ! = a repeat was not active. In the library only some 4.4% were active in any assay of this set; here they are far more common. Unless noted, no stated cut-off is given here; in the data, active means activation above about 30%; inactive means the rest.

Cc1cc(C(=O)CSc2nnc(N)s2)c(C)n1Cc1cccs1 was read as USP1-UAF1 inh 1.1%, D1 PAM -7.0, D1 antagonist -38.7*, D1 ag 8.8, TRHR ag 0.0 and TRHR PAM -5.2.
Screening CCOc1ccc(CNC(=O)CN2C(=O)CSc3c2c(C)nn3-c2ccccc2)cc1 returned USP1-UAF1 inh -22.5%, D1 PAM -1.8, D1 antagonist 3.0, D1 ag 7.0, TRHR ag -0.3 and TRHR PAM -0.2.
NS(=O)(=O)c1ccc(NC(=O)c2cccc3ccccc23)cc1 was read as USP1-UAF1 inh -16.1%, D1 PAM -7.0, D1 antagonist -35.5*, D1 ag -0.2, TRHR ag -0.1 and TRHR PAM -3.8.
CC1=C(c2ccc(F)cc2)S(=O)(=O)N=C1N1CCC(C(=O)NCCc2ccco2)CC1 was read as USP1-UAF1 inh -21.0%, D1 PAM -4.4, D1 antagonist -17.9, D1 ag 1.5, TRHR ag -0.7 and TRHR PAM -4.2.
`COc1ccc(-c2noc(=O)n2Cc2cc(C)ccc2C)cc1` gave USP1-UAF1 inh -14.3%, D1 PAM 6.6, D1 antagonist 7.9, D1 ag 3.5, TRHR ag 0.0 and TRHR PAM -3.7.
`CCCCn1nc(-c2ccccc2)c2nc3ccccc3nc21` gave D1 PAM 2.0, D1 antagonist -8.4, D1 ag 50.8*, TRHR ag 22.3 and TRHR PAM -1.5.
For COc1c(C)cccc1C(=O)Nc1ccc(-c2nc3ccccc3s2)c(Cl)c1 the results were USP1-UAF1 inh -13.8%, D1 PAM -4.3, D1 antagonist -27.8, D1 ag 4.1, TRHR ag 0.9 and TRHR PAM -10.7.
CC(=O)c1ccc(N2CCN(C(=O)CCc3nnc4n(C)c(=O)c5sccc5n34)CC2)cc1 was read as USP1-UAF1 inh -4.7%, D1 PAM 0.7, D1 antagonist 1.1, D1 ag 0.1, TRHR ag -0.2 and TRHR PAM -10.6.
`NS(=O)(=O)c1ccc(NCc2c(F)cccc2Cl)cc1` gave USP1-UAF1 inh -13.0%, D1 PAM -2.6, D1 antagonist -34.8*, D1 ag 8.1, TRHR ag -0.1 and TRHR PAM 0.6.
`Cc1ccc(CN=c2c([N+](=O)[O-])nn(-c3cccc(C)c3)n2O)cc1` gave USP1-UAF1 inh -17.0%, D1 PAM -2.1, D1 antagonist -47.3*, D1 ag -0.9, TRHR ag -0.3 and TRHR PAM 4.3.
For O=C(Nc1ccccn1)[C@@H]1CCC(=O)N1C(=O)OCc1ccccc1 the results were USP1-UAF1 inh -7.6%, D1 PAM -0.6, D1 antagonist -31.3*, D1 ag 2.5, TRHR ag 0.3 and TRHR PAM -5.0.
CN(C(=O)CSc1nnc(-c2ccco2)n1Cc1ccccc1)C1CCS(=O)(=O)C1 (centres undefined) was read as USP1-UAF1 inh -11.0%, D1 PAM 11.0, D1 antagonist -37.0*, D1 ag 0.8, TRHR ag 0.3 and TRHR PAM 0.9.
O=C1Cc2cc(S(=O)(=O)N3CCCCC3)cc3c2N1CCC3 was read as USP1-UAF1 inh -9.2%, D1 PAM -2.8, D1 ag -1.1, TRHR ag 0.2 and TRHR PAM -3.9.
COc1ccc(-n2[nH]c(C)cc2=O)cc1 was read as USP1-UAF1 inh inconclusive, D1 PAM -3.4, D1 antagonist 18.1, D1 ag 3.0, TRHR ag 0.2 and TRHR PAM 32.6*.
O=C(OCC(=O)N1CCCc2ccccc21)c1cnc(Cl)c(Cl)c1 was read as USP1-UAF1 inh -11.4%, D1 PAM 0.1, D1 antagonist 4.3, D1 ag 41.2*, TRHR ag 0.2 and TRHR PAM 17.9.
`O=C(Nc1nnc(S(=O)(=O)N2CCCCCC2)s1)c1ccccc1Cl` gave USP1-UAF1 inh 4.1%, D1 PAM -6.7, D1 antagonist -40.7*!, D1 ag 8.0, TRHR ag 0.6 and TRHR PAM 0.4.
For CN1C(=CC=C2C=C(I)C(=O)C(I)=C2)C(C)(C)c2ccccc21 the results were USP1-UAF1 inh -22.3%, D1 PAM -2.5, D1 antagonist -42.4*, D1 ag 19.1, TRHR ag 9.3 and TRHR PAM 2.7.
`CCCc1nnc(NC(=O)Cn2c(=O)oc3cc(Br)ccc32)s1` gave USP1-UAF1 inh inconclusive, D1 PAM -0.9, D1 antagonist -9.5, D1 ag 61.8*, TRHR ag 5.5 and TRHR PAM 0.7.
For Cc1ccc2nc(N/C(=N/S(=O)(=O)c3ccc(F)cc3)c3ccccc3)sc2c1 the results were USP1-UAF1 inh -16.2%, D1 PAM -12.8, D1 antagonist -44.1*, D1 ag 8.9, TRHR ag -0.6 and TRHR PAM -1.7.
CCCCn1c(CN(C)Cc2ccccc2)nc2c1c(=O)n(C)c(=O)n2C was read as USP1-UAF1 inh -25.3%, D1 PAM 2.9, D1 antagonist 1.5, D1 ag 4.3, TRHR ag -1.4 and TRHR PAM -4.4.
Screening CCN(CC)S(=O)(=O)c1ccc(C(=O)NC2CC(=O)N(c3ccc(OC)c(OC)c3)C2)cc1 (centres undefined) returned USP1-UAF1 inh -0.8%, D1 PAM -0.2, D1 ag 6.1, TRHR ag 0.1 and TRHR PAM -1.3.
Cn1c2ccccc2c2cnn(CC(=O)Nc3ccccc3C(F)(F)F)c(=O)c21 was read as USP1-UAF1 inh -24.8%, D1 PAM 0.6, D1 antagonist 11.5, D1 ag -0.4, TRHR ag 0.7 and TRHR PAM 3.1.
`COc1ccc(-n2c(=O)c3c4c(sc3n(C)c2=O)CN(C(C)=O)CC4)cc1` gave USP1-UAF1 inh -9.1%, D1 PAM -6.8, D1 antagonist 0.5, D1 ag 0.8, TRHR ag 0.0 and TRHR PAM 5.9.
For CCCCNC(=O)c1cc(-c2ccc(OC)cc2)nc2n[nH]c(-c3cccc([N+](=O)[O-])c3)c12 the results were USP1-UAF1 inh 3.8%, D1 PAM 2.9, D1 antagonist 22.0, D1 ag 3.1, TRHR ag 0.2 and TRHR PAM 2.0.
Screening CCN1C(=O)C(CC(=O)Nc2ccc(OC)cc2)N(CCc2ccc(OC)cc2)C1=S (centres undefined) returned USP1-UAF1 inh -17.0%, D1 PAM -6.0, D1 antagonist -33.0*, D1 ag 21.3, TRHR ag -1.0 and TRHR PAM -0.6.
